# Several values for one entry are separate records, joined by “and”; a condition that tells them apart may be missing. Equal entries are not always repeated. Records with an inconclusive call do not appear. More than one record can exist for a structure, and the calls need not agree. Activity calls are given as the source filed them. The calls were made as follows, unless noted: active = hit-call score of the fitted dose curve at least 0.9, where 1 is the maximum; inactive = score below 0.9.
# What was measured:
# [1] = ATG_TAL_CIS: Attagene CIS-FACTORIAL HepG2 Assay for human TAL Basal Promoter (AID 2282966); conditions: HepG2 Attagene cis-factorial TAL promoter reporter; actives raise or lower the signal;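 also: background control endpoint measuring basal TAL promoter reporter mRNA not a specific factor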
# Procedure, shortened: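 Endogenous transcription-factor activity is sensed in HepG2 cells through transfected cis-promoter reporter constructs. After 24 h dosing, reporter transcripts are quantified by RT-PCR and capillary electrophoresis. Gain or loss of signal is fitted relative to DMSO.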
# [2] = ATG_TGFb_CIS: Attagene CIS-FACTORIAL HepG2 Assay for human Transforming Growth Factor (TGF) (AID 2282967); conditions: HepG2 Attagene CIS TGFb reporter, mRNA transcription; actives raise or lower the signal
# Procedure, shortened: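 Endogenous TGFB1-linked transcription factor activity read as reporter mRNA via RT-PCR and capillary electrophoresis, 24 h after dosing transiently transfected HepG2 cells. Gain or loss of signal fitted relative to DMSO.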
# [3] = ATG_VDRE_CIS: Attagene CIS-FACTORIAL HepG2 Assay for human Vitamin D Receptor Element (VDRE) (AID 2282968); conditions: HepG2 VDRE cis-reporter transcription, actives raise or lower the signal
# Procedure, shortened: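 Transfected HepG2 reporter cells, chemical treatment 24 h. RNA isolated, cDNA amplified with reporter-specific primers, products analysed by capillary electrophoresis. Endpoint fitted in both directions versus DMSO.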
# [4] = target: Steroid hormone receptor ERR1 (Homo sapiens) (UniProt P11474); experiment: ATG_ERRa_TRANS: Attagene TRANS-FACTORIAL HepG2 Assay for human Estrogen-Related Receptor alpha (ERRa) (AID 2282971; active = hit-call score of the fitted dose curve at least 0.9, where 1 is the maximum); conditions: HepG2 Attagene TRANS reporter, ERRa transactivation
# Procedure, shortened: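 HepG2 cells were transiently transfected with multiple GAL4-UAS reporter units, then dosed with compound for 24 h. Total RNA was reverse-transcribed, reporter cDNA PCR-amplified and fluorescently labelled, and fragments resolved by capillary electrophoresis; induction was compared with DMSO.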
# [5] = target: X-box-binding protein 1 (Homo sapiens) (UniProt P17861); experiment: ATG_Xbp1_CIS: Attagene CIS-FACTORIAL HepG2 Assay for human X-box Binding Protein 1 (XBP1) (AID 2282972); conditions: HepG2 XBP1 cis-element reporter, Attagene multiplex; actives raise or lower the signal
# Procedure, shortened: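 Human hepatoma HepG2, cis-element reporter system, 24 h treatment; mRNA quantified by RT-PCR/CE fluorescence; fit relative to DMSO.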
# [6] = ATG_M_19_TRANS: Attagene TRANS-FACTORIAL HepG2 Assay for M19 Transcription Factor (Internal Marker) (AID 2282974; active = hit-call score of the fitted dose curve at least 0.9, where 1 is the maximum); conditions: HepG2 Attagene TRANS-FACTORIAL M19 internal marker reporter
# Procedure, shortened: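 Background-control readout: after 24 h chemical exposure of transfected HepG2 carrying GAL4-driven reporter units, RNA was reverse-transcribed, amplified, fluorescently labeled and sized by capillary electrophoresis; gain-of-signal fit against DMSO.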
# [7] = ATG_GAL4_TRANS: Attagene TRANS-FACTORIAL HepG2 Assay for GAL4 (Internal Marker) (AID 2282976; active = hit-call score of the fitted dose curve at least 0.9, where 1 is the maximum); conditions: HepG2 Attagene TRANS GAL4 internal marker reporter
# Procedure, shortened: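 Fluorescence from capillary electrophoresis of labelled RT-PCR products quantifies reporter mRNA induction after 24 h dosing of HepG2 cells carrying transfected GAL4-UAS reporter transcription units. Vehicle DMSO serves as baseline.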
# [8] = target: Nuclear receptor subfamily 1 group I member 3 (Homo sapiens) (UniProt Q14994); experiment: ATG_CAR_TRANS: Attagene TRANS-FACTORIAL HepG2 Assay for human Constitutive Androstane Receptor (CAR) (AID 2282969; active = hit-call score of the fitted dose curve at least 0.9, where 1 is the maximum;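 also: activators raise reporter mRNA above DMSO so AC50 marks induction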); conditions: HepG2 Attagene TRANS-FACTORIAL CAR reporter
# Procedure, shortened: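 Steps: transient transfection of HepG2 with multiple GAL4-UAS reporter units; 24 h compound incubation; RNA isolation, RT-PCR, 6-FAM primer extension, HpaI digest; capillary electrophoresis. Gain-of-signal relative to DMSO negative control.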
# [9] = target: Estrogen receptor (Homo sapiens) (UniProt P03372); experiment: ATG_ERa_TRANS: Attagene TRANS-FACTORIAL HepG2 Assay for human Estrogen Receptor alpha (ERa) (AID 2282970; active = hit-call score of the fitted dose curve at least 0.9, where 1 is the maximum); conditions: HepG2 Attagene TRANS ERa GAL4 reporter, mRNA
# Procedure, shortened: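 Transfected HepG2 cells carrying GAL4-UAS-driven reporter units were dosed for 24 hours. Total RNA was reverse-transcribed, reporter sequences PCR-amplified, FAM-labelled, HpaI-digested and resolved by capillary electrophoresis. Increases over DMSO control defined activity.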
# [10] = target: Estrogen-related receptor gamma (Homo sapiens) (UniProt P62508); experiment: ATG_ERRg_TRANS: Attagene TRANS-FACTORIAL HepG2 Assay for human Estrogen-Related Receptor gamma (ERRg) (AID 2282977; active = hit-call score of the fitted dose curve at least 0.9, where 1 is the maximum;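 also: hits increase reporter signal over DMSO so potencies reflect activators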); conditions: HepG2 Attagene TRANS reporter, ERRg transactivation
# Procedure, shortened: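 Readout: fluorescent reporter-mRNA fragments resolved by capillary electrophoresis after RT-PCR and HpaI cut. Cells: transiently transfected HepG2 carrying GAL4-UAS reporters driven by exogenous NR-Gal4 chimeras, dosed 24 h. Activity fitted upward relative to DMSO baseline.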
# Chain of Nuclear receptor subfamily 1 group I member 3 (Homo sapiens) (Q14994 whole entry, looked up, the tested form may be a part): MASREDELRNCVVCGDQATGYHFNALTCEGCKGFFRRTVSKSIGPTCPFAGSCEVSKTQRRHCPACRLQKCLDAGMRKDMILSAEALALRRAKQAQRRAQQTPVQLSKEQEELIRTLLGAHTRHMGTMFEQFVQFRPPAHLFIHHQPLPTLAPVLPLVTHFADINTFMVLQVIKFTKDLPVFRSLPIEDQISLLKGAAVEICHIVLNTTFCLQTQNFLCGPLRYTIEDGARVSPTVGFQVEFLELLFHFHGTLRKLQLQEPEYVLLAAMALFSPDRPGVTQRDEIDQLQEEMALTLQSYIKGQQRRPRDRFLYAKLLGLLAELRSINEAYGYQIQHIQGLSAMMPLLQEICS
# Chain of Estrogen receptor (Homo sapiens) (P03372 whole entry, looked up, the tested form may be a part): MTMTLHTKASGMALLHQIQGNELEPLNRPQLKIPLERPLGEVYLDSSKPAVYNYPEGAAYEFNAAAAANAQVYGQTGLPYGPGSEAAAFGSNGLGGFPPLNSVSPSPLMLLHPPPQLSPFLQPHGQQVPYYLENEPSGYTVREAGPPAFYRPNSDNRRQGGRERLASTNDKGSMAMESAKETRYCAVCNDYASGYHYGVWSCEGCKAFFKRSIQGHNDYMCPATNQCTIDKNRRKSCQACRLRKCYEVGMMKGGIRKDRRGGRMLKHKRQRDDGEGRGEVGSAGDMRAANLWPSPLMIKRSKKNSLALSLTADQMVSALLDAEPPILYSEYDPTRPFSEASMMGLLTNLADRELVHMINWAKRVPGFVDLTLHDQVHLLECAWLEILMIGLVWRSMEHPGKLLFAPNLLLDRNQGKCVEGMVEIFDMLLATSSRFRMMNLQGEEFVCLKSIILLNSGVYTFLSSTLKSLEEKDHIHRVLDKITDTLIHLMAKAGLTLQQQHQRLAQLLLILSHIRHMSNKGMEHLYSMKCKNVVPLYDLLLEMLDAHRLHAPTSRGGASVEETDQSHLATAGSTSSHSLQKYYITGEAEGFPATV
# Chain of Steroid hormone receptor ERR1 (Homo sapiens) (P11474 whole entry, looked up, the tested form may be a part): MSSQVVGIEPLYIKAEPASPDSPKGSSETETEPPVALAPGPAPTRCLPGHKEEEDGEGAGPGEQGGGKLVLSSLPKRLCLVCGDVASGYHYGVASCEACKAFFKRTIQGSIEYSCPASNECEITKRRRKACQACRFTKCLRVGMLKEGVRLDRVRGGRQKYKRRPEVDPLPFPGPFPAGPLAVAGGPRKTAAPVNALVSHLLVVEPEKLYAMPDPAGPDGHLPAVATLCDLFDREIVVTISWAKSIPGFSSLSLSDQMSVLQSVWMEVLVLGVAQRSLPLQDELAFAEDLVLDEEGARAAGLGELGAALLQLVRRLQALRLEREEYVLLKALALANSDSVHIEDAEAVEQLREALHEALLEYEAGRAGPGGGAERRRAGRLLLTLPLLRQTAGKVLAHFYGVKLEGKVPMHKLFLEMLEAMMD
# Chain of Estrogen-related receptor gamma (Homo sapiens) (P62508 whole entry, looked up, the tested form may be a part): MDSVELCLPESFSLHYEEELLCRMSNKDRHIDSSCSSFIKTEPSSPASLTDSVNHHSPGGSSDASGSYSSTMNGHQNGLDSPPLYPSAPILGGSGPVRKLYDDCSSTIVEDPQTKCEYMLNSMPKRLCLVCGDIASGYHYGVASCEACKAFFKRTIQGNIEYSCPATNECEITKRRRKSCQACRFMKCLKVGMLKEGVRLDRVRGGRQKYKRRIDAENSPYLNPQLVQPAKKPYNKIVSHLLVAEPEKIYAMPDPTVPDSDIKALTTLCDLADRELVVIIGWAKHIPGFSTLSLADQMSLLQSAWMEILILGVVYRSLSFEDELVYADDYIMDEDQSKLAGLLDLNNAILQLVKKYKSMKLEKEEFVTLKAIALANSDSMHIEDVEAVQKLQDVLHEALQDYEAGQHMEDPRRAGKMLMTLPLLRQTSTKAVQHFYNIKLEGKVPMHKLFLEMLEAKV
# Chain of X-box-binding protein 1 (Homo sapiens) (P17861 whole entry, looked up): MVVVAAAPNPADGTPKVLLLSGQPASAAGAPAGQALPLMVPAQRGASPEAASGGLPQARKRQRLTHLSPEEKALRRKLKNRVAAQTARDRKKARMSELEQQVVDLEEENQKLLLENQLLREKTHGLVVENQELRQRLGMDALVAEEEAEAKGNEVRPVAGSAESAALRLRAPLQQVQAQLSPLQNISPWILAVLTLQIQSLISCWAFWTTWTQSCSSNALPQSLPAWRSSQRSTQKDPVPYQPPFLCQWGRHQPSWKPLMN
compound,measurement,setting,value
CO[C@H]1/C=C/O[C@@]2(C)Oc3c(C)c(O)c4c(O)c(c(/C=N/N5CCN(C)CC5)c(O)c4c3C2=O)NC(=O)/C(C)=C\C=C\[C@H](C)[C@H](O)[C@@H](C)[C@@H](O)[C@@H](C)[C@H](OC(C)=O)[C@@H]1C,outcome,[1],inactive
same,outcome,[2],inactive
same,AC50,[3],1.38 µM (active)
same,outcome,[3],inactive
same,outcome,[4],inactive
same,outcome,[5],inactive
same,outcome,[6],inactive
same,outcome,[7],inactive
Clc1cc(Cl)c2c(c1)N=C1CCCCCN1C2,outcome,[1],inactive
same,outcome,[2],inactive
same,outcome,[3],inactive
same,outcome,[8],inactive
same,outcome,[9],inactive
same,outcome,[10],inactive
CCCC(=O)OCCC(C)C,outcome,[1],inactive
same,outcome,[2],inactive
same,outcome,[3],inactive
same,outcome,[9],inactive
same,outcome,[5],inactive
O=C(O)c1ccccc1-n1cc(C(=O)O)c(=O)c2cc(Nc3c(F)cc(F)cc3Cl)c(Cl)cc21,outcome,[1],inactive
same,outcome,[2],inactive
same,outcome,[3],inactive
same,outcome,[9],inactive
C[C@]12CC[C@@H]3c4ccc(O)cc4CC[C@H]3[C@@H]1CC[C@H]2O,outcome,[1],inactive
same,outcome,[2],inactive
same,AC50,[3],19.8 µM (active)
same,outcome,[3],inactive
same,outcome,[4],inactive
same,outcome,[6],inactive
same,outcome,[7],inactive
same,outcome,[10],inactive
CCN(CC)C(=O)c1cc(S(=O)(=O)Cc2ccccc2)c(N2CCC(c3ccccc3)CC2)cc1N(CC)CCN(C)C,outcome,[1],inactive
same,outcome,[2],inactive
same,outcome,[3],inactive
same,outcome,[8],inactive
same,outcome,[9],inactive
same,outcome,[5],inactive
same,outcome,[10],inactive
CN(C[C@@H](CC[N+]12CCC(C3CCCCC3)(CC1)CC2)c1ccc(Cl)c(Cl)c1)C(=O)c1cc(C(F)(F)F)cc(C(F)(F)F)c1,outcome,[1],inactive
same,outcome,[2],inactive
same,outcome,[3],inactive
same,outcome,[8],inactive
same,outcome,[9],inactive
same,outcome,[5],inactive
same,outcome,[10],inactive
CC1=CC(=O)/C(=C(/C)O)C(=O)O1,outcome,[1],inactive
same,outcome,[2],inactive
same,outcome,[3],inactive
same,outcome,[9],inactive
same,outcome,[5],inactive
O=C1CCC(C2CCCCC2)CC1,outcome,[1],inactive
same,outcome,[2],inactive
same,AC50,[3],86.8 µM (active)
same,outcome,[3],inactive
same,outcome,[8],inactive
same,outcome,[6],inactive
same,outcome,[7],inactive
same,outcome,[10],inactive
Cc1ccc(C(C)C)cc1,outcome,[1],inactive
same,outcome,[2],inactive
same,outcome,[3],inactive
CCCCCCCCOc1ccc(C(=O)c2ccccc2)c(O)c1,outcome,[1],inactive
same,outcome,[2],inactive
same,outcome,[3],inactive
same,outcome,[8],inactive
same,outcome,[9],inactive
same,outcome,[4],inactive
same,outcome,[6],inactive
same,outcome,[10],inactive
CCCCCCCC[Si](OCC)(OCC)OCC,AC50,[1],148 µM (active)
same,outcome,[1],inactive
same,outcome,[2],inactive
same,AC50,[3],169 µM (active)
same,outcome,[3],inactive
same,outcome,[5],inactive
same,outcome,[6],inactive
Cc1c2ccccc2c(C)c2c1ccc1ccccc12,outcome,[1],inactive
same,AC50,[2],54.4 µM (active)
same,outcome,[3],inactive
same,AC50,[8],44.7 µM (active)
same,AC50,[9],11.4 µM (active)
same,outcome,[5],inactive
same,outcome,[7],inactive
same,outcome,[10],inactive
CCCCCCCCN(C)CCCCCCCC,outcome,[1],inactive
same,outcome,[2],inactive
same,outcome,[3],inactive
same,outcome,[8],inactive
same,AC50,[9],30.4 µM (active)
same,outcome,[5],inactive
same,outcome,[6],inactive
same,outcome,[7],inactive
same,outcome,[10],inactive
Cc1occc1C(=O)Nc1ccc(C(=O)N2CCC(F)(F)/C(=C\C(=O)N3CCC(N4CCCCC4)CC3)c3ccccc32)cc1,outcome,[1],inactive
same,AC50,[2],49.8 µM (active)
same,AC50,[3],34.5 µM (active)
same,outcome,[9],inactive
O=c1[nH]sc2ccccc12,outcome,[1],inactive
same,outcome,[2],inactive
same,outcome,[3],inactive
same,outcome,[8],inactive
same,outcome,[9],inactive
same,AC50,[5],52.9 µM (active)
same,outcome,[10],inactive
O=C(O)Cc1cc(I)c(Oc2ccc(O)c(I)c2)c(I)c1,outcome,[1],inactive
same,outcome,[2],inactive
same,AC50,[3],33.7 µM (active) [middle of 4 runs]
same,outcome,[8],inactive
same,outcome,[6],inactive
same,outcome,[7],inactive
same,outcome,[10],inactive
CC(C)(c1cc(Br)c(O)c(Br)c1)c1cc(Br)c(O)c(Br)c1,AC50,[1],43.7 µM (active)
same,outcome,[1],inactive
same,AC50,[2],49 µM (active) and 58 µM (active)
same,AC50,[3],22.1 µM (active) and 22.6 µM (active)
same,outcome,[8],inactive
same,outcome,[4],inactive
same,AC50,[5],45.9 µM (active) and 42.9 µM (active)
same,outcome,[7],inactive
same,outcome,[10],inactive
CC[C@H](NC(=O)c1cc(F)ccc1NS(=O)(=O)c1cccc2cccnc12)c1ccccc1,outcome,[1],inactive
same,outcome,[2],inactive
same,AC50,[3],0.209 µM (active)
same,outcome,[9],inactive
same,outcome,[4],inactive
same,outcome,[6],inactive
same,outcome,[7],inactive
same,outcome,[10],inactive
c1ccc(C[n+]2cccc3ccccc32)cc1,outcome,[1],inactive
same,outcome,[2],inactive
same,outcome,[3],inactive
same,outcome,[9],inactive
same,outcome,[4],inactive
same,outcome,[6],inactive
same,outcome,[10],inactive
O=C(O)Cn1c(=O)n(Cc2ccc(Br)cc2F)c(=O)c2ccc(Cl)cc21,outcome,[1],inactive
same,outcome,[2],inactive
same,AC50,[3],27 µM (active)
same,outcome,[8],inactive
same,outcome,[9],inactive
same,outcome,[6],inactive
O=C(OCCCCCCOC(=O)c1ccccc1)c1ccccc1,outcome,[1],inactive
same,outcome,[2],inactive
same,outcome,[3],inactive
same,outcome,[8],inactive
same,outcome,[9],inactive
same,outcome,[4],inactive
same,outcome,[5],inactive
same,outcome,[10],inactive

# Reference: PubChem BioAssay (EPA / NIEHS)
